# Laboratory results published in PMC8384837, “Expanding the binding specificity for RNA recognition by a PUF domain”.
# Legend:
# Experiment in all cases: yeast three-hybrid, YBZ-1, SC-Leu-His + 0.5 mM 3-AT, 4 days
# Conditions in all cases: tags: N-Gal4 AD-HA kept; label: inside an RPR1-promoter hybrid RNA with tandem MS2 sites; ssRNA
# PUM1 PUF domain R3-WWR = PUM1 PUF domain R3-WWR (Homo sapiens, UniProt Q14671 828-1176, C935W;R936W;Q939R)
# How it was run: (§1)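 The interaction score is the log change in variant frequency from input to selection. Scores were computed in log2 with a pseudocount of 1 for absent variants, using Illumina sequencing of PCR-amplified repeat regions. The input came from four days on SC-Leu and the selection from four days on SC-Leu-His + 0.5 mM 3-AT. The cells were strain YBZ-1 (LexA–MS2 coat fusion, HIS3 reporter) co-expressing Pumilio-1 PUF domain libraries and matching RNA elements from a centromeric plasmid.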
# PUM1 PUF domain R3-SEE = PUM1 PUF domain R3-SEE (Homo sapiens, UniProt Q14671 828-1176, C935S;R936E;Q939E)
# How it was run: as §1
# PUM1 PUF domain R4-DHR = PUM1 PUF domain R4-DHR (Homo sapiens, UniProt Q14671 828-1176, N971D;Q975R)
# How it was run: as §1
# PUM1 PUF domain R3-DFL = PUM1 PUF domain R3-DFL (Homo sapiens, UniProt Q14671 828-1176, C935D;R936F;Q939L)
# How it was run: as §1
# PUM1 PUF domain R5-KFV = PUM1 PUF domain R5-KFV (Homo sapiens, UniProt Q14671 828-1176, C1007K;R1008F;Q1011V)
# How it was run: as §1
# PUM1 PUF domain R5-GVR = PUM1 PUF domain R5-GVR (Homo sapiens, UniProt Q14671 828-1176, C1007G;R1008V;Q1011R)
# How it was run: as §1
# PUM1 PUF domain R5-KLH = PUM1 PUF domain R5-KLH (Homo sapiens, UniProt Q14671 828-1176, C1007K;R1008L;Q1011H)
# How it was run: as §1
# PUM1 PUF domain R1-KLS = PUM1 PUF domain R1-KLS (Homo sapiens, UniProt Q14671 828-1176, S863K;R864L;Q867S)
# How it was run: as §1
# PUM1 PUF domain R4-PFQ = PUM1 PUF domain R4-PFQ (Homo sapiens, UniProt Q14671 828-1176, N971P;H972F)
# How it was run: as §1
# PUM1 PUF domain R6-CYT = target: T1, PUM1 PUF domain R6-CYT (Homo sapiens, UniProt Q14671 828-1176, N1043C;Q1047T)
# T1 sequence: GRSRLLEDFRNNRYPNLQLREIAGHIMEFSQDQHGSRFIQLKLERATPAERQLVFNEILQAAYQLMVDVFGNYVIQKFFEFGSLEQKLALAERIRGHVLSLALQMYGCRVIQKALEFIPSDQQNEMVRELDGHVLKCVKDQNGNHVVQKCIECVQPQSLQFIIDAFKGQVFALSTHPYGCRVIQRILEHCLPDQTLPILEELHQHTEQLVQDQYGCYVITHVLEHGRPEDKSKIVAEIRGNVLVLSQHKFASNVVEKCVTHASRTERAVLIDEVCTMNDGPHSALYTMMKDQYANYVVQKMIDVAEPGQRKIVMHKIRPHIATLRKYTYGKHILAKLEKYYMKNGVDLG
# How it was run: as §1
sequence,measurement,setting,value
GGCUAGAACUAGUGGAUCCCCCGGCGCCCGGCGGCUCGAGCCCGGGUAAGUGUAAGUAGUCUGCAUGCCGCCGGGCGCCAUGCCUGCAGGUCGACUCUAGAAAACAUG,binding signal,PUM1 PUF domain R3-WWR,5.22 log2 enrichment (interaction score)
same,binding signal,PUM1 PUF domain R3-SEE,2.43 log2 enrichment (interaction score)
GGCUAGAACUAGUGGAUCCCCCGGCGCCCGGCGGCUCGAGCCCGGGUAAGUGUACAUAGUCUGCAUGCCGCCGGGCGCCAUGCCUGCAGGUCGACUCUAGAAAACAUG,binding signal,PUM1 PUF domain R4-DHR,6.79 log2 enrichment (interaction score)
GGCUAGAACUAGUGGAUCCCCCGGCGCCCGGCGGCUCGAGCCCGGGUAAGUGUAAAUAGUCUGCAUGCCGCCGGGCGCCAUGCCUGCAGGUCGACUCUAGAAAACAUG,binding signal,PUM1 PUF domain R3-DFL,2.6 log2 enrichment (interaction score)
same,binding signal,PUM1 PUF domain R3-WWR,0.59 log2 enrichment (interaction score)
same,binding signal,PUM1 PUF domain R5-KFV,3.95 log2 enrichment (interaction score)
GGCUAGAACUAGUGGAUCCCCCGGCGCCCGGCGGCUCGAGCCCGGGUAAGUGUCAAUAGUCUGCAUGCCGCCGGGCGCCAUGCCUGCAGGUCGACUCUAGAAAACAUG,binding signal,PUM1 PUF domain R5-GVR,5.93 log2 enrichment (interaction score)
same,binding signal,PUM1 PUF domain R5-KLH,2.85 log2 enrichment (interaction score)
same,binding signal,PUM1 PUF domain R5-KFV,5.97 log2 enrichment (interaction score)
GGCUAGAACUAGUGGAUCCCCCGGCGCCCGGCGGCUCGAGCCCGGGUAAGUGUAAAUCGUCUGCAUGCCGCCGGGCGCCAUGCCUGCAGGUCGACUCUAGAAAACAUG,binding signal,PUM1 PUF domain R1-KLS,3.97 log2 enrichment (interaction score)
GGCUAGAACUAGUGGAUCCCCCGGCGCCCGGCGGCUCGAGCCCGGGUAAGUGUAUAUAGUCUGCAUGCCGCCGGGCGCCAUGCCUGCAGGUCGACUCUAGAAAACAUG,binding signal,PUM1 PUF domain R4-DHR,4.76 log2 enrichment (interaction score)
same,binding signal,PUM1 PUF domain R4-PFQ,5.54 log2 enrichment (interaction score)
GGCUAGAACUAGUGGAUCCCCCGGCGCCCGGCGGCUCGAGCCCGGGUAAGUGAAAAUAGUCUGCAUGCCGCCGGGCGCCAUGCCUGCAGGUCGACUCUAGAAAACAUG,binding signal,PUM1 PUF domain R6-CYT,3.1 log2 enrichment (interaction score)
GGCUAGAACUAGUGGAUCCCCCGGCGCCCGGCGGCUCGAGCCCGGGUAAGUGUAAUUAGUCUGCAUGCCGCCGGGCGCCAUGCCUGCAGGUCGACUCUAGAAAACAUG,binding signal,PUM1 PUF domain R3-WWR,3.35 log2 enrichment (interaction score)
GGCUAGAACUAGUGGAUCCCCCGGCGCCCGGCGGCUCGAGCCCGGGUAAGUGUUAAUAGUCUGCAUGCCGCCGGGCGCCAUGCCUGCAGGUCGACUCUAGAAAACAUG,binding signal,PUM1 PUF domain R5-GVR,1.75 log2 enrichment (interaction score)
same,binding signal,PUM1 PUF domain R5-KFV,6.19 log2 enrichment (interaction score)
